Results filed as inconclusive are left out. Active and inactive are the calls of the source. How the source made its calls, unless noted: active means hit-call score of the fitted dose curve at least 0.9, where 1 is the maximum; inconclusive means response in the unintended direction; inactive means score below 0.9.
Experiments:
[1] = target: Cellular tumor antigen p53 (Homo sapiens) (UniProt P04637); assay: TOX21_p53_BLA_p2_ratio: Tox21 HCT-116 p53 Agonism Beta-lactamase Assay, Ratio, Phase 2 (AID 2283592)
Summary of the method: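 Readout: blue/green (460/530 nm) FRET emission ratio after 2 h CCF4-AM loading at room temperature, excitation 405 nm. HCT116 p53 bla cells, 16 h compound exposure at 37C, 5% CO2; agonist direction fitted against DMSO baseline.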

[2] = TOX21_p53_BLA_p3_viability: Viability Assessment in the Tox21 HCT-116 p53 Agonism Beta-lactamase Assay, Phase 3 (AID 2283593);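 further: cells exposed to compound for 16 h before reading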
Summary of the method: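 Cellular ATP was quantified by CellTiter-Glo luminescence, read after 30 min at room temperature. Beforehand, HCT116 cells (4000/well) received compound 5 h post-seeding, 217-fold diluted from DMSO, then incubated 16 h at 37C.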

[3] = target: Cellular tumor antigen p53 (Homo sapiens) (UniProt P04637); assay: TOX21_p53_BLA_p5_ratio: Tox21 HCT-116 p53 Agonism Beta-lactamase Assay, Ratio, Phase 5 (AID 2283599)
Summary of the method: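 Beta-lactamase reporter ratio (blue 460 nm over green 530 nm, 405 nm excitation) after 2 h CCF4-AM loading, in HCT-116 cells exposed 16 h at 37 C to compounds pinned at 217-fold dilution. Increases relative to DMSO baseline scored.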

[4] = TOX21_p53_BLA_p5_viability: Viability Assessment in the Tox21 HCT-116 p53 Agonism Beta-lactamase Assay, Phase 5 (AID 2283600)
Summary of the method: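 ATP luminescence (CellTiter-Glo, 30 min, RT) served as the viability read-out, with loss of signal indicating cytotoxicity. Compounds in DMSO were pinned at a 217-fold dilution onto 4000 cells/well and incubated 16 h, 37C.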

[5] = target: Cellular tumor antigen p53 (Homo sapiens) (UniProt P04637); assay: TOX21_p53_BLA_p4_ratio: Tox21 HCT-116 p53 Agonism Beta-lactamase Assay, Ratio, Phase 4 (AID 2283601)
Summary of the method: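 Signal is the blue/green (460nm/530nm) ratio of cleaved versus uncleaved CCF4-AM substrate, read after 2 h substrate loading. Cells were HCT116 carrying the p53-responsive beta-lactamase reporter, dosed 16 h at 37C, 5% CO2; CellTiter-Glo measured in parallel.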

[6] = TOX21_p53_BLA_p4_viability: Viability Assessment in the Tox21 HCT-116 p53 Agonism Beta-lactamase Assay, Phase 4 (AID 2283597);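 further: hits lower the luminescence signal meaning cytotoxicity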
Summary of the method: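 ATP content by CellTiter-Glo luminescence, 30 min RT, read after the beta-lactamase ratio step. Cells: HCT116, 4000/well, compound added after 5 h, exposure 16 h at 37C. Signal loss = reduced viability.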

[7] = ACEA_ER_AUC_viability: ACEA Biosciences xCELLigence Real-Time Cell Analysis on Estrogen Receptor Agonism for Viability (AID 2283782);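 further: hit means loss of impedance signal meaning reduced cell growth or viability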
Summary of the method: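 Viability endpoint: reduced impedance area under the curve relative to DMSO, recorded by real-time electrode sensing over ~80 h of continuous exposure. Duplicate plates of T47D in hormone-depleted medium; eight concentrations, 1:4 dilutions, 100 uM maximum.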

[8] = CCTE_Harrill_HTTr_Viability_MCF7: CCTE's 6-hour Cell Viability Assessment for the High-Throughput Transcriptomics (HTTr) Platform, in MCF-7 cells cultured in DMEM + 10% fetal bovine serum, Harrill Lab (AID 2284010; active means hit-call score of the fitted dose curve at least 0.9, where 1 is the maximum; inactive means score below 0.9)
Summary of the method: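 PI exclusion, high-content imaging; 8-pt dilution series, 6 h exposure; bidirectional fit vs DMSO (neg. ctrl/baseline); gain of signal = loss of membrane integrity.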

[9] = CCTE_Harrill_HTTr_CellCount_MCF7: CCTE's Cell Proliferation Assessment for the High-Throughput Transcriptomics (HTTr) Platform, Harrill Lab (AID 2284012);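 further: count of Hoechst-stained nuclei per well by high-content imaging in MCF-7 cells; cells exposed to compound for six hours; intended direction is loss of nuclei count meaning fewer cells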
Summary of the method: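 Readout: Hoechst nuclear count by high-content imaging. MCF-7, 8-point dilution series, 6 h exposure. Bidirectional fit vs DMSO baseline.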

[10] = target: Cellular tumor antigen p53 (Homo sapiens) (UniProt P04637); assay: TOX21_p53_BLA_p3_ratio: Tox21 HCT-116 p53 Agonism Beta-lactamase Assay, Ratio, Phase 3 (AID 2283596)
Summary of the method: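 Cells were seeded at 4000/well, rested 5 h at 37C, then dosed with DMSO compound solutions (217-fold dilution) for 16 h. CCF4-AM substrate was loaded for 2 h at room temperature, and the 460/530 nm emission ratio was fitted for gain of signal versus DMSO.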

Measured: AC50

Chain of Cellular tumor antigen p53 (Homo sapiens) (P04637 whole entry, looked up): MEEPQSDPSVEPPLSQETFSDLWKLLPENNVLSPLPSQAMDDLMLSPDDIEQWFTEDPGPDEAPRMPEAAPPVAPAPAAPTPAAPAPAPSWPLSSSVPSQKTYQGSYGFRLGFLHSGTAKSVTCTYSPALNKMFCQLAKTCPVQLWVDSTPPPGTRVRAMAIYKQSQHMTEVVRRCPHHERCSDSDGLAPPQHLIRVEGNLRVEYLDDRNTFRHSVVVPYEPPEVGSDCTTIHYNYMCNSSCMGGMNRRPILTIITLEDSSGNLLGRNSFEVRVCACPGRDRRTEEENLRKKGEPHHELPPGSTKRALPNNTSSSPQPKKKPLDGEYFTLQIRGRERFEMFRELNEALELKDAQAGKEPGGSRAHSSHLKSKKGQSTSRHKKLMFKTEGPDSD

CC(C)c1ccccc1C(C)C
active: [3] 67 µM
inactive: [1] | [2] | [4] | [5]

COC(C)OC
inactive: [1] | [2] | [4] | [5]

OC[C@H]1O[C@@H](OCCc2ccc(O)cc2)[C@H](O)[C@@H](O)[C@@H]1O
inactive: [1] | [2] | [4] | [5]

Nc1cc(C(=O)O)c(O)c(S(=O)(=O)O)c1
inactive: [1] | [2] | [3] | [4]

C=CCCCCCC
inactive: [1] | [2] | [3] | [4]

CN[C@@H]1CCc2[nH]c3ccc(C(N)=O)cc3c2C1
inactive: [1] | [2] | [3] | [5]

CC(C)(C)c1nnc(NS(=O)(=O)c2ccccc2)s1
inactive: [1] | [2] | [3] | [4]

CC/C(=C(/CC)c1ccc(OP(=O)(O)O)cc1)c1ccc(OP(=O)(O)O)cc1
inactive: [1] | [2] | [3] | [5]

O=C(c1ccc(Cl)cc1)c1ccc(Cl)cc1
not listed: [3] | [10]
inactive: all other assays above

CS(=O)(=O)CCNCc1ccc(-c2ccc3ncnc(Nc4ccc(OCc5cccc(F)c5)c(Cl)c4)c3c2)o1
inactive: [1] | [2] | [3] | [5]

CCC(=O)Nc1ccc(O)cc1
inactive: [1] | [2] | [5]

O=C1CC[C@@H](C(=O)N[C@H]2C[C@@H]2c2ccccc2)N1
inactive: [1] | [2] | [4] | [5]

CN1CCN(c2cc3c(cc2F)c(=O)c(C(=O)O)cn3-c2ccc(F)cc2)CC1
inactive: [1] | [2] | [3] | [4] | [5]

N[C@@H](C(=O)N[C@@H]1C(=O)N2C(C(=O)O)=C(Cl)CC[C@H]12)c1ccccc1
inactive: [1] | [2] | [4]

Cc1scc2c1N(C(=O)CN1CCN(C)CC1)c1ccccc1NC2=O
inactive: [1] | [2] | [3]

CC(=O)Nc1ccc(OCC(O)CNC(C)C)cc1 (centres undefined)
inactive: [1] | [2] | [3] | [4] | [5]

CCN1C(=O)c2ccccc2C1Nc1ccc(OCCN2CCCCC2)cc1 (centres undefined)
inactive: [1] | [2] | [3] | [5]

Cc1ccccc1N1C(=O)c2cc(S(N)(=O)=O)c(Cl)cc2NC1C (centres undefined)
inactive: [1] | [2] | [6] | [4] | [5]

CC1(C)S[C@@H]2[C@H](NC(=O)[C@@H](NC(=O)N3CCNC3=O)c3ccccc3)C(=O)N2[C@H]1C(=O)O
inactive: [1] | [2] | [3] | [5]

Nc1cccc2c(=O)[nH][nH]c(=O)c12
inactive: [1] | [2] | [3] | [4] | [5]

O=C1CCCC(=O)C1
inactive: [1]

Cc1ccnc2ccccc12
inactive: [1] | [10]

Reference: PubChem BioAssay (EPA / NIEHS)
